In all, about 350,000 compounds went through this assay and about 2,300 (0.66%) were called active.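 The calls were made as follows: active = mean inhibition of at least 50% after viability correction, with every replicate also passing that limit; inconclusive = mean reaches 50% but only one of two replicates passes; inactive = the rest.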 For the sample, actives were picked, then their nearest neighbours and some compounds at random.
Assay: EWS/Fli-driven NR0B1 reporter inhibitors, primary screen, A673 cells, NR0B1 luciferase, luminescence, MLPCN library (AID 651661);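 also: firefly luciferase signal divided by Alamar Blue viability fluorescence both relative to DMSO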
Settings: viability-normalised, at 12.6 µM, hits give high values

Compound | inhibition
Cc1ccc(-n2c(-c3ccc(Cl)cc3)n[nH]c2=S)cc1 | 3.61% (inactive)
COc1ccc(S(=O)(=O)Nc2ccc3c(c2)C(=O)N([C@H](C)CO)C[C@@H](C)[C@H](CN(C)C(=O)Nc2ccc4c(c2)OCO4)O3)cc1 | 0.75% (inactive)
COc1cccc(-c2ccc([C@H]3[C@H]4CN(C(=O)NC(C)C)CC(=O)N4[C@H]3CO)cc2)c1 | 1.6% (inactive)
C[C@H]1CN([C@@H](C)CO)C(=O)Cc2cc(NC(=O)CCCN(C)C)ccc2O[C@@H]1CN(C)Cc1ccc(-c2ccccc2)cc1 | -8.76% (inactive)
COc1cccc(S(=O)(=O)N[C@H]2CC[C@H](CCN)O[C@H]2CO)c1 | -10.4% (inactive)
COc1ccc2c3c(n(C)c2c1)[C@@H](CO)N(C(=O)c1ccccn1)CC31CN(C)C1 | 2.95% (inactive)
COc1ccccc1CNC(=O)C[C@H]1C[C@H]2c3cc(NS(=O)(=O)c4ccc(F)cc4)ccc3O[C@H]2[C@@H](CO)O1 | -1.41% (inactive)
COc1ccc(OC)c(Cc2cnc3nc(N)nc(N)c3c2C)c1 | 62.9% (active)
Cc1ccc2nc(-c3ccncc3)cc(C(=O)Nc3ccc(OC(F)F)cc3)c2c1 | 54% (active)
O=C(CCl)Nc1cccc(CP(=O)(c2ccccc2)c2ccccc2)c1 | 28.2% (inactive)
COC(=O)c1cc(C(=O)N(Cc2ccccc2)c2ccccn2)cc([N+](=O)[O-])c1 | 7.71% (inactive)
CC(=O)Nc1cccc(-c2ccnc3c2CC(C)(C(=O)NCc2ccccc2)O3)c1 (stereo unspecified) | 56.4% (active)
CN(c1ccc2nc3ccccc3c(=O)n2n1)C1CCCCC1 | 84.9% (active)
COc1cccc(NC(=O)N2CC[C@@H]3[C@@H](CO)N(C)c4ccc(-c5cccc(F)c5)cc4[C@@H]32)c1 | -0.284% (inactive)
Cc1cccc(NC(=O)c2nc(S(=O)(=O)Cc3ccccc3)ncc2Cl)c1 | 56.5% (active)
C[C@@H]1CN([C@@H](C)CO)C(=O)c2cc(NS(=O)(=O)c3ccccc3)ccc2O[C@@H]1CN(C)Cc1ccc(C(=O)Nc2ccccc2N)cc1 | 57.5% (active)
O=C(C[C@H]1C[C@@H]2c3cc(NC(=O)C4CCOCC4)ccc3O[C@@H]2[C@H](CO)O1)NCC1CC1 | 2.22% (inactive)
CN(CCO)c1ccc(/C=N/Nc2nncc3ccccc23)cc1 | 67.2% (active)
COc1cc(Cn2c3ccc(NC(=O)CC(C)c4ccccc4)cc3c(=O)n2C)ccc1F (stereo unspecified) | 11% (inactive)
COc1ccc(NC(=O)N[C@@H]2C=C[C@H](CC(=O)NC3CCC3)O[C@@H]2CO)cc1 | 3.89% (inactive)
CCCN1CCN(CCCNC(=O)CN2C(=O)COc3ccccc32)CC1 | 5.75% (inactive)
O=C(Nc1ccc(N2CCCCC2)cc1)c1cc(S(=O)(=O)N2CCOCC2)ccc1F | 0.758% (inactive)
CC[n+]1cc(C)ccc1/C=C/c1ccc(N(C)C)cc1 | 57.5% (active)

Compound | inhibition
Nc1c(C(=O)Nc2ccc3c(c2)OCCO3)nnn1Cc1ccccc1 | -100% (inactive)
COc1cccc(-c2ccc3c(c2)[C@@H]2[C@@H](CCN2C(=O)CN2CCOCC2)[C@H](CO)N3)c1 | -6.11% (inactive)
COc1cccc(C#Cc2ccc([C@H]3[C@@H](CO)N(C(=O)c4ccccn4)[C@H]3C#N)cc2)c1 | 30.6% (inactive)
CCOC(=O)C(=Cc1ccccc1)C(=O)c1ccccc1 | -15.6% (inactive)
Cc1ccccc1S(=O)(=O)N1[C@@H]2CNC[C@H]1C2c1ccc(-c2cccnc2)cc1 (stereo partly specified) | -4.81% (inactive)
O=C(OC12CC3CC(CC(C3)C1)C2)c1ccc(NCc2cc(O)ccc2O)cc1 | 30.8% (inactive)
CNC(=O)C[C@H]1CC[C@H]2[C@H](COc3ccc(NC(=O)Nc4cccc(C)c4)cc3C(=O)N2C)O1 | -11.4% (inactive)
O=C(O)C(=Cc1ccc([N+](=O)[O-])cc1)CCc1ccccc1 | 5.5% (inactive)
O=C(C1CCOCC1)N1C[C@H]2[C@@H](c3ccccc31)[C@@H](CO)N2Cc1ccccc1 | 2.37% (inactive)
O=C(Nc1cc(F)ccc1F)N1CCCCN2[C@H](CO)[C@@H](c3ccc(-c4cccnc4)cc3)[C@@H]2C1 | -2.34% (inactive)
Cc1ccc(S(=O)(=O)N(C)C[C@@H]2Oc3ccc(NS(=O)(=O)c4ccc(F)cc4)cc3CC(=O)N([C@@H](C)CO)C[C@H]2C)cc1 | -0.853% (inactive)
CCS(=O)(=O)N1[C@H](CO)[C@@H](c2ccccc2)C12CN(C(=O)c1ccccc1F)C2 | 8.71% (inactive)
N#CCSc1nc(-c2ccccc2)nc2ccc(F)cc12 | 19.1% (inactive)
CS(=O)(=O)N1CCN(C(=O)c2cc3ccccc3oc2=O)CC1 | -13.4% (inactive)
O=C(/C=C/Sc1ncn[nH]1)c1ccc(Cl)cc1 | 67% (active)
C[C@@H]1CN([C@@H](C)CO)C(=O)Cc2cc(NC(=O)CCCN(C)C)ccc2O[C@@H]1CN(C)Cc1ccc(-c2ccccc2)cc1 | 17.3% (inactive)
Cc1ccc2[nH]c(=O)c(CC(=O)O)c(-c3ccccc3)c2c1 | -1.99% (inactive)
C[C@@H]1CN([C@@H](C)CO)S(=O)(=O)c2ccc(-c3ccc(C(=O)N(C)C)cc3)cc2O[C@@H]1CN(C)C(=O)Cc1ccccn1 | -2.65% (inactive)
COCC(=O)Nc1ccc2c(c1)OC[C@H](C)NC[C@H](C)[C@H](OC)CN(C)C2=O | -2.88% (inactive)
O=C(C1CCC1)N1CCN(c2ccccc2)CC1 | -2.08% (inactive)
O=C(C1CCOCC1)N1CC(=O)N2[C@H](CO)[C@H](c3ccc(C#Cc4cccc(F)c4)cc3)[C@H]2C1 | 3.5% (inactive)
Cc1ccc(C(=O)Nc2nc3ccc(Cl)cc3s2)o1 | -92.8% (inactive)
CC(=O)N1[C@H](C(=O)N(C)C)[C@@H](CO)[C@@H]2Cn3c(ccc(-c4ccccc4)c3=O)[C@@H]21 | 0.262% (inactive)

— PubChem BioAssay AID651661 (Broad Institute, 2012)
